Screens deposited in PubChem by several laboratories.
An excerpt weighted towards active compounds, which were near 2% of everything screened.
Kir21 block: blocks the mouse Kir2.1 inward-rectifier potassium channel; B-score at 10 µM; hit rate 0.85% among 310,000; AID 1672; P35561; HEK293-Kir2.1, FluxOR thallium flux fluorescence; stronger effect = lower value;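 active = fluorescence ratio B-score at or below minus 3 SD of library scores, with starting-brightness B-score within 2 SD, cut at about -4.2 in these data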;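 note: channel flux triggered by added potassium and thallium sulfate stimulus; B-score of peak minus minimum fluorescence over baseline after thallium stimulus; more negative B-score means stronger Kir2.1 block with less thallium influx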
CHT allo act: allosterically activates the human high affinity choline transporter; CHT-expressing cells, membrane potential dye, choline EC20; stronger effect = higher value; LV-AA mutant CHT in HEK293 cells; B-score at 10 µM; hit rate 0.49% among 310,000; AID 488977;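 active = initial fluorescence not abnormally high and integrated response B-score, plate-corrected, over 3 SD above library mean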
Target sequence (Q9GZV3 whole entry, looked up): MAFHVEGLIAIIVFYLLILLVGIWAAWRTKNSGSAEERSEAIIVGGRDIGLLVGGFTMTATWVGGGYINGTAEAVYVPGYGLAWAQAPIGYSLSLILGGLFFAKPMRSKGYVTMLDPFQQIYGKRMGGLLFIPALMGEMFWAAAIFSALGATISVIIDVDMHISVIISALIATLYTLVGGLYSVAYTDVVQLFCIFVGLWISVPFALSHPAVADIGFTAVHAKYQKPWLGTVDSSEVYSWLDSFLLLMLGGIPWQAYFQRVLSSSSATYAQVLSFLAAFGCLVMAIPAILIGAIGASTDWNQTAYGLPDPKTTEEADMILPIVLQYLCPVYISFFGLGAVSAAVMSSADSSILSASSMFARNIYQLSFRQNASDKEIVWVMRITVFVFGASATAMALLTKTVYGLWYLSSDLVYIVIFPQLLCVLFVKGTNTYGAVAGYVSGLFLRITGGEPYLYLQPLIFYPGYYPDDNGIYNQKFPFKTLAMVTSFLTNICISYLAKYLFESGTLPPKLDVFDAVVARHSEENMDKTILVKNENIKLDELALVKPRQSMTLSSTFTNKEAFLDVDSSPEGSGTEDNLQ
TAG inh: triacylglycerol accumulation inhibition | H9c2 cells, Nile Red lipid (TAG) fluorescence; cells loaded with 200 µM oleic acid | inhibition, % at 12.5 µM | hit rate 0.66% among 230,000 | AID 651582;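 active = pattern-corrected inhibition of lipid staining of at least 50% with the nuclear-stain viability signal not falling by more than 50%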
CHT inh: inhibitors of human choline transporter CHT. CHT-expressing cells, membrane potential dye, choline response; stronger effect = lower value. B-score at 10 µM. hit rate 0.86% among 310,000. AID 488975;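 active = B-score over 3 SD under the library average, and starting fluorescence ratio not unusually high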;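 note: choline stimulus applied at its EC90 after an EC20 pre-addition; B-score computed on integrated fluorescence ratio after choline addition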
Hits are given with their value; - = inactive; . = no result given.

SMILES	Kir21 block	CHT allo act	TAG inh	CHT inh
CN1CCN(CCCN2c3ccccc3Sc3ccc(C(F)(F)F)cc32)CC1	-4.4	-	-	-
CCOC(=O)C(=O)N1CCN(CC)CC1	-	-	.	-
O=C(c1ccco1)N1CCN(C(=O)c2ccc(COc3ccc4c(c3)CCC4)o2)CC1	-	-	-	-
O=C1CNC(=S)N1C1CCCCCC1	-5.61	-	.	-
Cc1cc(NC2CCCCC2)nc(NCc2ccccc2)n1	-12.7	-	.	-
CN(C)CCCN(C(=O)c1ccc(S(=O)(=O)N2CCCCCC2)cc1)c1nc2ccc(F)cc2s1	-4.95	-	-	-
CCOP(=O)(OCC)C(NC(=O)c1cc([N+](=O)[O-])cc([N+](=O)[O-])c1)C(F)(F)F (stereo unspecified)	-	-	-	-
N#C/C(=C(/O)CCl)c1nc2c(s1)CCc1ccccc1-2	-	-	.	-10
CCN(CCCNC(=O)COc1cc(=O)n(C)c2ccccc12)c1cccc(C)c1	-6.78	-	.	-
CCOc1ccc(OCC(O)CN2CCc3ccccc3C2)cc1 (stereo unspecified)	-	-	.	-
O=C(/C=C/c1c(F)cccc1Cl)Nc1cccnc1	-	-	-	-
CCN1CCN(c2nc(-c3ccncc3)nc3ccccc23)CC1	-	-	.	-6.9
CSCCC(NC(=O)c1ccccc1Cl)C(=O)N1CCN(C(c2ccccc2)c2ccccc2)CC1 (stereo unspecified)	-4.7	-	-	-
Cc1ccc(OC(=O)c2ccc3nc(C)sc3c2)cc1	-	-	.	-
CCOC(=O)c1ccc(NC2=CC(=O)C(=O)c3ccccc32)cc1	-	-	80	-
NC(=S)NN=Cc1nccc2c(C(F)(F)C(F)(F)C(F)(F)F)cccc12	.	.	74	.
NS(=O)(=O)c1cccc(NC(=O)c2ccc(NS(=O)(=O)c3cccc([N+](=O)[O-])c3)cc2)c1	.	.	-	.
O=C(CN1CCC(NC(=O)c2ccccc2Cl)CC1)NCc1ccccc1	-	-	.	-
C=CCOc1c(OC)cc(/C=N/Nc2cccc(C(=O)O)c2)c(Br)c1Br	-	-	57	-
COc1cccc(C(O)c2nc(-c3ccc(Cl)cc3)cs2)c1 (stereo unspecified)	.	.	-	.
c1ccc(-c2ccc(C3=Nn4c(nnc4-c4cc(-c5ccccc5)n[nH]4)SC3)cc2)cc1	-	-	.	-
CC1(C)OC(=O)C(=NNc2ccc(Br)cc2)C(=O)O1	-	-	.	-
CSc1cccc(NC(=S)NCCCN2CCN(c3ccc(F)cc3)CC2)c1	-5.78	-	-	-
C=CCc1cc(OC)ccc1OCCOCCN1CCc2ccccc2C1	-12	-	-	-
COc1ccc(N=Nc2ccc(O)c3ncccc23)cc1	-	-	77.3	-
SMILES	Kir21 block	CHT allo act	TAG inh	CHT inh
COCCCNCCCCOc1ccc(Br)cc1Cl	-6.8	-	.	-
CCOCCCNC(=O)C1CCCN1C(=O)Nc1ccccc1[N+](=O)[O-] (stereo unspecified)	-	-	-	-
Cc1ccccc1N=Nc1ccc(O)c2ncccc12	-	-	85.9	-
Cc1cc(C)n2nc(SCC(=O)N(CCC#N)c3ccc(F)cc3)nc2n1	.	.	-	.
Cc1ccc(SCCOCCN2CCc3ccccc3C2)cc1	-4.6	-	.	-
COc1ccc(Nc2cc(C)nc(NCc3ccccc3)n2)cc1	-13.9	-	-	-
CC(Sc1nc2ccccc2s1)C(=O)N(C)Cc1ccccc1 (stereo unspecified)	-4.2	-	.	-
COc1ccccc1NS(=O)(=O)c1ccc(O)c(C(N)=O)c1	-4.22	-	-	-
O=C(NCc1ccc(Cl)cc1)c1n[nH]c([N+](=O)[O-])c1Cl	-	-	-	-8.52
N=c1sccn1CC(=O)Nc1cc(Cl)ccc1Oc1ccccc1	-4.8	-	-	-
Cc1cc(=O)[nH]c(SCc2cccc3cccnc23)n1	-	-	-	-
CC(=O)Nc1ncc(Sc2ccc([N+](=O)[O-])cc2)s1	.	.	-	.
COc1ccc(N(CC(=O)NCCSCc2ccccc2C)S(=O)(=O)c2ccccc2)cc1	-	-	-	-
O=C1C(C=NCCCn2ccnc2)=C(O)c2ccccc21	-	-	-	-
CC(C)(C)c1ccc(C(=O)NC(=S)NNC(=O)COc2ccccc2)cc1	-	-	-	-5.1
O=C(CCNS(=O)(=O)c1ccc(Cl)cc1)N1CCN(c2ncccn2)CC1	.	.	-	.
c1csc(COc2ccccc2CNC2CCCCC2)c1	-4.2	-	-	-
